Source: PubChem (National Center for Advancing Translational Sciences (NCATS))
D2 ag-1: HTS Assay for Allosteric Agonists of the Human D2 Dopamine Receptor: Primary Screen for Agonists | D(2) dopamine receptor (Homo sapiens), P14416 | HEK293 T-REx D2 cells, calcium flux agonist mode | activation, % at 2 µM | 0.53% of 340,000 active;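 active = activation over 3 SD above normal in the single-dose calcium agonist read, cut at about 30% in these data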
Target sequence (P14416 whole entry, looked up): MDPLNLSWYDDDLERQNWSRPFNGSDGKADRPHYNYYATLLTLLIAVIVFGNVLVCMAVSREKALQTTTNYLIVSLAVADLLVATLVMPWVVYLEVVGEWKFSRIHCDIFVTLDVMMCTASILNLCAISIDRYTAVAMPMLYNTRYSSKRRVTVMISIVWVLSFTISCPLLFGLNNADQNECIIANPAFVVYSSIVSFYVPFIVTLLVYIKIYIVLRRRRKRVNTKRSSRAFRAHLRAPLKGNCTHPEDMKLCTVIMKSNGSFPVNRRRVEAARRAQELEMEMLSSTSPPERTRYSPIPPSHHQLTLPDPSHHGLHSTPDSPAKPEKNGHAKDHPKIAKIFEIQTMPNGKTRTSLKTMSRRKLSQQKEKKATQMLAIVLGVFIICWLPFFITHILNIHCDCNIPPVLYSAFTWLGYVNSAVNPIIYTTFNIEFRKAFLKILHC
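Calcium-flux readout, 1 cycle/sec over 180 s following compound pin transfer, in inducible HEK293 Trex D2 cells (force-coupled); dopamine controls included. Positive calcium responses during this window marked compounds as potential agonists.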
D2 antagonist: HTS Assay for Allosteric Antagonists of the Human D2 Dopamine Receptor: Primary Screen for Antagonists. HEK293 TREx D2 cells, calcium flux, dopamine EC80. inhibition, % at 10 µM. 2% of 340,000 active. AID 485344, 2010; in the data active = inhibition above about 30%; inactive = below that, where a call was filed
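Overnight-induced (tetracycline, 30 C) HEK293 T-REx cells carrying force-coupled D2 receive a no-wash calcium dye, then compound, then EC80 dopamine at 180 s; signals are read kinetically throughout.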
D2 PAM-1: Beta-Arrestin HTS for Positive Allosteric Modulators of the Human D2 Dopamine Receptor: Potentiators | potentiation, % (concentration not given with the values) | 0.23% of 360,000 active | D(2) dopamine receptor (Homo sapiens), P14416 | DiscoveRx D2 beta-arrestin cells, luminescence, 90 min; 100% = 57 uM dopamine signal; in the data active = potentiation above about 50%; inconclusive = mostly about 30% to 49%
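PathHunter D2 cells, attached overnight at 37 deg C, received compound in DMSO plus dopamine at EC20 (50 nM final) for 90 min at 37 deg C. Beta-arrestin recruitment was read as luminescence after 1 h with detection reagent at ambient temperature.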
D2 ag-2: Beta-Arrestin HTS for Positive Allosteric Modulators of the Human D2 Dopamine Receptor: Agonists; D(2) dopamine receptor (Homo sapiens), P14416; DiscoveRx PathHunter D2 beta-arrestin, luminescence, 90 min; 100% = 57 uM dopamine signal; activation, % (test concentration not listed); 0.084% of 360,000 active; in the data active = activation above about 40%; inconclusive = between about 15% and that limit
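Agonist mode: compounds alone added to overnight-plated D2 PathHunter cells for 90 min at 37 C, with 57 uM final dopamine (EC100) defining full response. Beta-arrestin recruitment detected by chemiluminescent reagent, read after 1 h at ambient temperature.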
D2 PAM-2: HTS Assay for Positive Allosteric Modulators of the Human D2 Dopamine Receptor: Primary Screen for Potentiators | D(2) dopamine receptor (Homo sapiens), P14416 | HEK293 T-REx D2, calcium flux, EC20 dopamine potentiation | potentiation, % at 10 µM | 0.34% of 340,000 active | AID 485347, 2010;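 active = potentiation over 3 SD above the plate norm, cut at about 30% in these data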
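Cells plated with tetracycline inducer and held overnight at 30 C; calcium dye loaded 30–90 min at room temperature; baseline taken, compound added and read 180 s; EC20 dopamine then added and read 180 s.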
Of the large screens only hits and unclear results are named; the others gave an inactive call. A selection: hits, their analogues and other compounds. The true share with any hit is near 2.4%.

Cc1ccc(OCc2nnc(SCC(=O)N3c4ccccc4Sc4ccc(Cl)cc43)o2)cc1	D2 PAM-1 50
O=C(CCC1N=C2c3ccccc3N=C(SCc3cccc(F)c3)N2C1=O)NCc1cccs1 (stereo unspecified)	none (no result: D2 antagonist, D2 PAM-1, D2 ag-2)
CCC(C)NC(=O)C1CCN(C(=O)c2ccc(-n3ccc4ccccc43)s2)CC1 (stereo unspecified)	none (no result: D2 antagonist, D2 PAM-1, D2 ag-2)
c1ccc2oc(-c3csc(N4CCOCC4)n3)cc2c1	D2 PAM-2 31
COc1ccc(CCNC(=O)COC(=O)c2cccs2)cc1OC	none
Cc1cc(Nc2cccc(Br)c2)n2c(nc3ccccc32)c1C#N	none (no result: D2 antagonist, D2 PAM-1, D2 ag-2)
COc1ccccc1N1CCN(C2CCCN(C(=O)c3ccoc3C)C2)CC1 (stereo unspecified)	D2 antagonist 30.6
Cc1cc(C)c(NC(=O)c2sc3nc(C)cc(C)c3c2NC(=O)c2ccccc2)c(C)c1	none (no result: D2 antagonist, D2 PAM-1, D2 ag-2)
COc1ccccc1C(=O)NCC(=O)N/N=C(\C)Cc1ccccc1	D2 antagonist 30
CN1CCc2c(sc3c2C(=O)NC(c2ccc4c(c2)OCO4)N3)C1 (stereo unspecified)	D2 antagonist 32.2
CCCCC(CC)CNC(=O)CN1C(=O)CSc2ccc(S(=O)(=O)N3CCOCC3)cc21 (stereo unspecified)	none (no result: D2 antagonist, D2 PAM-1, D2 ag-2)
CS(=O)(=O)N1CCCC(C(=O)NCCCN2CCN(Cc3ccccc3)CC2)C1 (stereo unspecified)	none
Cc1ccc([N+](=O)[O-])cc1N/C=C1\CCCCC1=O	D2 antagonist 52
C=CCSc1nnc2c(n1)OC(c1cccnc1)Nc1ccccc1-2 (stereo unspecified)	D2 PAM-1 53.4
COc1ccc(NC(=O)CN2CCN(c3ccccc3F)CC2)cc1	none
S=C(Nc1cc(Cl)cc(Cl)c1)NC1CCN(Cc2ccccc2)CC1	D2 antagonist 72.2
CCc1cc(=O)oc2cc(C)cc(OCC(=O)N3CCC(C(=O)NC(C)C)(c4ccccc4)CC3)c12	D2 antagonist 53.1
CNS(=O)(=O)c1cn(CC(=O)N2CCN(c3ccc(C)cc3C)CC2)cc1S(=O)(=O)NC	none (no result: D2 antagonist, D2 PAM-1, D2 ag-2)
O=C(Nc1ccc(Cl)cc1Cl)N1CCN(c2ncccn2)CC1	none
COc1ccccc1CNC(=O)Cn1cc2c(n1)-c1c(oc(C(=O)N3CCOCC3)c1C)CC2	none (no result: D2 antagonist, D2 PAM-1, D2 ag-2)
CCCC(=O)N(CCN(C(=O)CCC)c1ccccc1)c1ccccc1	D2 PAM-2 31.2
Cc1c(C)n(-c2ccccc2)c2ncnc(NCCN(C)C)c12	D2 antagonist 40
CCOC(=O)N1CCN(C(=O)CSc2nnc(Cc3ccccc3)o2)CC1	D2 PAM-2 30.8
Cc1cc(OCCCSc2nc(-c3ccc(C(C)(C)C)cc3)nc3cc(=O)[nH]n23)ccc1Cl	none (no result: D2 antagonist, D2 PAM-1, D2 ag-2)
Nc1c(Cl)ncnc1NCCO	none
COc1cccc(NC(=O)c2cn(C3CCCCC3)c(=O)c3c2c2ccccc2n3C)c1	none (no result: D2 antagonist, D2 PAM-1, D2 ag-2)
CCOC(=O)/C(=C/c1ccc(N2CCC(c3ccccc3)=N2)cc1)C(C)=O	D2 ag-1 37
O=C(O)C1C2C=CC(C2)C1C(=O)NCCCc1ccccc1 (stereo unspecified)	none
COc1ccc(NC(=O)CSc2nc(O)c(Cc3ccccc3)c(=O)[nH]2)cc1	D2 antagonist 52.6
CC(C)(Cc1ccc(O)cc1)NC(=O)CC(=O)N=Nc1c(O)[nH]c2ccc(Br)cc12	D2 ag-1 31.1
Cc1cc(NC(=O)CSc2nnc(-c3cccs3)n2N)no1	D2 antagonist 38.8
Cc1nn2c(NCc3ccccn3)c3c(nc2c1-c1ccccc1)CCC3	D2 antagonist 40
Cc1ccc(N2C(=O)c3ccccc3NC2C(C)Cc2ccc3c(c2)OCO3)cc1 (stereo unspecified)	D2 antagonist 33.7
CC(C)c1ccccc1NC(=S)N1CCN(Cc2ccc3c(c2)OCO3)CC1	D2 antagonist 33.4
COc1ccc(C)cc1NC(=O)CNC(c1ccccc1)c1ccc(C)cc1 (stereo unspecified)	none
O=C(NC1CCCC1)c1ccc2nc(-c3ccco3)c(-c3ccco3)nc2c1	D2 antagonist 33.3
Cc1n[nH]c(C)c1CCC(=O)N/N=C/c1cccc([N+](=O)[O-])c1	D2 antagonist 45.5
COc1ccc([N+](=O)[O-])cc1NC(=O)Nc1ccccc1	D2 antagonist 37.0
Fc1ccc(CNc2nc3c(-c4ccc(F)cc4)nnn3c3ccccc23)cc1	none (no result: D2 antagonist, D2 PAM-1, D2 ag-2)
CCCC1=Nc2cc(C(=O)NC3CCCCC3)ccc2Sc2ccc(C)cc21	none (no result: D2 antagonist, D2 PAM-1, D2 ag-2)
c1nc(NCC2(N3CCOCC3)CCCCC2)c2ccsc2n1	D2 PAM-2 38.2
Cc1cc(C)cc(NC(=O)[C@H](NC(=O)[C@@H]2Cc3ccccc3CN2)c2ccccc2)c1	D2 antagonist 40.1
CCOC(=O)c1ccc2c(c1)sc1nc(-c3ccc(OCC)cc3)cn12	none (no result: D2 antagonist, D2 PAM-1, D2 ag-2)
CCC1=C(OC(=O)N(CC)CC)N2C(=O)OC(=NCC(=O)OC)[C@]2(Cc2ccccc2)[C@H]2C1=CC[C@H]1C(=O)NC(=O)[C@H]12	D2 antagonist 53
Cc1cc(NC(=O)c2cccc(Oc3ccccc3)c2)n[nH]1	D2 PAM-2 73.8
CC(=O)Nc1cccc(C(=O)OCC(=O)c2ccccc2Cl)c1	D2 antagonist 41
CC1CCN(CCCCOc2ccc([N+](=O)[O-])cc2)CC1	none
NC(=O)CSc1nnc(-c2cnccn2)n1-c1ccccc1	D2 PAM-2 36.2
COc1ccc2oc(C(=O)OCC(=O)Nc3cccc(S(=O)(=O)N4CCOCC4)c3)c(C)c2c1	none
Cc1cc(C[n+]2cc(Br)ccc2N)c2ncccc2c1	D2 antagonist 32
Cc1ccc(NC(=O)C2CCN(C(=O)c3cnn(-c4ccccc4)c3-n3cccc3)CC2)cc1	none (no result: D2 antagonist, D2 PAM-1, D2 ag-2)
Cc1noc(C)c1S(=O)(=O)N1CCC(C(=O)Nc2ccccn2)CC1	D2 PAM-2 34.5
COc1cc(NC(=O)c2nn(C)c3c2CS(=O)(=O)c2ccccc2-3)cc(OC)c1	none
COc1ccc(OC)c(-c2cc(C(=O)NCc3ccc(Cl)cc3)no2)c1	D2 antagonist 62
CCCCOC(=O)c1ccc(NS(=O)(=O)c2c(C)nc3scc(C)n3c2=O)cc1	none (no result: D2 antagonist, D2 PAM-1, D2 ag-2)
CCN(Cc1nc(-c2ccc(OC)c(OC)c2)no1)C(=O)c1ccc2c(c1)OCO2	D2 antagonist 37
CCCCOc1ccc(Cn2c(=O)oc3ccc(C)cc32)cc1	none (no result: D2 antagonist, D2 PAM-1, D2 ag-2)
CCc1ccc(C(=O)c2cn(Cc3ccccc3)c3cc(OC)c(OC)cc3c2=O)cc1	none (no result: D2 antagonist, D2 PAM-1, D2 ag-2)
Clc1ccc(SCCCN2CCCCC2)cc1	D2 antagonist 38
